Test results published in PubChem BioAssay AID651568 (National Center for Advancing Translational Sciences (NCATS), 2012).
About 55 (5%) of roughly 1,200 compounds were called active. Not shown: some 15% with an inconclusive outcome. Calls come from the whole dose curve; as a rule, active = well fitted inhibition curve with a large enough effect; inconclusive = small, poorly fitted or top-dose-only effect; inactive = no such curve, though single readings can be large or run the other way. What follows is part of a selection rich in actives, with near analogues and random picks from the rest. Entries that show only a call come without a potency.

Assay: qHTS Assay to Find Inhibitors of Chronic Active B-Cell Receptor Signaling: Hit Validation in Renilla Reporter Assay; note: nearly all actives have a fitted effect of over 70% in size
Details: TMD8 IkB-Renilla luciferase reporter, NF-kB signaling; series mostly up to 57.5 µM
Description: Diffuse large B-cell lymphoma (DLBCL) is the most common category of non-Hodgkin lymphoma, with ~20,000 new cases per year in the United States. DLBCL should be regarded as a collection of different neoplasms. Microarray gene expression analysis has defined two principal types of DLBCL, named for their similarity to normal B cell stages or activation states: a germinal center B-cell (GCB) type, and an activated B-cell (ABC) type. In ABC-DLBCL, a constitutive high-level activity of the NF-kappaB family of transcription factors has been observed (1) and NF-kappaB target genes are more highly expressed in ABC primary tumors than in GCB tumors. Functional studies have shown a constitutive high-level activity of the IkappaB (inhibitor of kappa-B) kinase (IKK) complex. […] Further analysis of DLBCL primary tumors for NF-kappaB target gene expression imply that although CARD11 is required for constitutive IKK activity in all ABC-DLBCL lines, mutations in CARD11 may be the root cause of IKK activation only in lines or tumors with such mutations. In other words, CARD11 mutations may explain NF-kappaB activation in only 10% of ABC-DLBCL cases. […] This process has been termed 'chronic active BCR signaling' (CABS). The goal of this screen is to find small-molecule inhibitors of the CABS pathway found in ABC-DLBCL lines using a cell-based assay that measures IkappaBalpa stability, which has already been extensively validated in the OCI-Ly3 line (PubChem AID:445; REF: 4). […] Hits from the primary screen were tested in this orthogonal secondary assay. NIH Molecular Libraries Probe Production Network [MLPCN] NIH Chemical Genomics Center [NCGC] MLPCN Grant: R03 DA031086 PI Name: Dr. R. Eric Davis
The IkB-Photinus/Renilla reporter assay differs from the primary assay in that the reporters are constitutively expressed, and based on luciferases that are different from the click beetle luciferases and each other. These differences should help to eliminate artifactual sources of activity specific to the primary assay. This assay uses the Dual-Glo substrate from Promega; extensively validated in a 96-well format, it could be converted to a smaller-well format. All lines needed for the IkB-Photinus/Renilla assay have already been prepared and extensively validated
Potency is the fitted concentration of half-maximal effect.

Row | Structure (SMILES) | Potency
1 | Cc1ccc(OCCN2C(=O)C(=O)c3cc(C)ccc32)cc1 | inactive
2 | CCc1c(C)c(C#N)c2nc3ccccc3n2c1Cl | 0.953 µM (active)
3 | Cc1ccc(NS(=O)(=O)c2ccc(-c3cnc(C4CC4)o3)cc2)c(C)c1 | inactive
4 | O=C(CSc1nc2ccccc2c(=O)n1-c1ccccc1F)NC1CC1 | inactive
5 | COC(=O)CCC(=O)NC(=S)Nc1sc(C)c(C)c1C(N)=O | inactive
6 | CCOc1ccc(OCc2ccc(C(=O)N/N=C(\C)c3ccccn3)cc2)cc1 | inactive
7 | CN(C)c1nc(=Nc2cccc(Cl)c2)ss1 | 10.7 µM (active)
8 | COc1ccc(NC(=O)Cn2nnc(-c3ccccc3NS(=O)(=O)c3ccc(OC)cc3)n2)cc1 | inactive
9 | Cc1cc(C)n(-c2nc3ccccc3c(=O)n2OCC#N)n1 | 16.9 µM (active)
10 | CCC(=NCCc1c(C)[nH]c2ccc(C)cc12)C1=C(O)CC(c2ccccc2)CC1=O (configuration not stated) | inactive
11 | Cc1ccc(C(=O)O)cc1NC(=S)NC(=O)C(c1ccccc1)c1ccccc1 | inactive
12 | O=C(Cc1ccc(-n2c(=O)c3ccccc3n(Cc3ccccc3F)c2=O)cc1)NCC1CCCO1 (configuration not stated) | inactive
13 | Cc1c(C(=O)Oc2cccc3cccnc23)oc2ccccc12 | inactive
14 | CCOC(=O)CSC1=C(C#N)C(c2ccc(C)o2)CC(=O)N1 (configuration not stated) | inactive
15 | COc1cc(OC)cc(C(=O)NCC(=O)Nc2ccc(-c3ccccc3)cc2)c1 | inactive
16 | CC(C)N1C(=O)/C(=C/c2nc3ccccc3c(=O)n2-c2ccccc2)c2ccccc21 | 13.5 µM (active)
17 | COc1ccc(C2CC(c3ccc(OC)c(OC)c3)=NN2C(=O)c2ccccc2)cc1 (configuration not stated) | inactive
18 | CCOC(=O)c1c(C)n(C)c2ccc(OC)c(NC(=O)CN3CCN(C(=O)c4ccco4)CC3)c12 | inactive
19 | CNC(=S)N/N=C(\C)c1ccc2c(c1)OCCO2 | inactive
20 | O=C(Oc1c(CN2CCOCC2)cc(Cl)c2cccnc12)c1ccc(F)cc1 | inactive
21 | Cc1cc(NC(=O)CSc2nc3ccccc3c(=O)n2C2CCCC2)no1 | inactive
22 | COc1ccc(/C=N/NC(=O)CCn2cnc(-c3ccccc3)c2-c2ccccc2)cc1OC | inactive
23 | COc1cc(NC(=S)NC(=O)c2ccccc2F)ccc1NC(=O)c1ccco1 | inactive
24 | S=c1nn[nH]n1C12CC3CC(CC(C3)C1)C2 | inactive
25 | N#CC1=C(N)Oc2cc(N)ccc2C1c1cccc(Br)c1 (configuration not stated) | inactive
26 | COc1cccc(/C=N/NC(=S)Nc2cccc(S(=O)(=O)N(C)C)c2)c1 | inactive

Row | Structure (SMILES) | Potency
27 | COc1cc(OC)c2c(-c3cccc(-c4ccc(NC(C)=O)cc4)c3)cc(=O)oc2c1 | inactive
28 | CC(C)n1c(SCC(=O)Nc2ccccc2)nc2c1c(=O)n(C)c(=O)n2C | inactive
29 | CN(C)c1nc(=NCc2ccco2)ss1 | 16.9 µM (active)
30 | N#Cc1ccc(-c2cccs2)nc1SCc1cccnc1 | inactive
31 | CCN(c1cccc(C)c1)S(=O)(=O)c1ccc(-c2cc(C)no2)s1 | inactive
32 | CCOC(=O)c1c(C)c(C(=O)OCC)n(C)c1C | inactive
33 | O=[N+]([O-])c1cc(/C=N/O)ccc1Sc1ccccc1 | inactive
34 | COc1ccc(C(=O)Nc2ccc(-n3nncc3-c3ccc(OC)c(OC)c3)cc2)cc1 | inactive
35 | COc1ccccc1C(=O)Nc1ccccc1SC(=O)c1ccccc1OC | 23.9 µM (active)
36 | COC(=O)c1cnc(Oc2ccc(NC(=O)NC(=O)c3c(OC)cccc3OC)cc2)cc1C(F)(F)F | inactive
37 | COc1cc(OC)cc(C(=O)Oc2c(CN3CCOCC3)cc(Cl)c3cccnc23)c1 | inactive
38 | Cc1ccc(/C=N/NC(=O)c2cc(-c3cccnc3)nc3ccccc23)cc1 | inactive
39 | CCC1=Nc2cc(C(=O)NCCCOC(C)C)ccc2Sc2ccc(C)cc21 | inactive
40 | Cc1ccc(NC(=S)NC(=O)C2CC2)cc1Cl | inactive
41 | CCOC(=O)C1=C(O)/C(=C/c2ccc(OCC(=O)O)c(OCC)c2)SC1=Nc1ccccc1 | inactive
42 | COc1ccccc1CNS(=O)(=O)c1ccc(-c2cc(C)no2)cc1 | inactive
43 | COC(=O)[C@@H]1[C@@H](C#N)C2(c3ccccc3-c3ccccc32)N(c2ccc(Cl)cc2)N1C#N | 4.78 µM (active)
44 | Cc1cccc(NS(=O)(=O)c2ccc(C3CCCCC3)cc2)n1 | 13.5 µM (active)
45 | COc1ccc(/C=N/NC(=O)CCn2cnc(-c3ccccc3)c2-c2ccccc2)cc1 | 26.9 µM (active)
46 | CCCC(=O)Nc1ccc2c(c1)nc(CN1CCN(C(=O)OCC)CC1)n2CC | inactive
47 | COc1cc(/C=N/N(C)c2ccccc2)ccc1O | inactive
48 | CC1CCc2c(sc(NC(=O)CSc3nc(N)cc(=O)[nH]3)c2C(N)=O)C1 (configuration not stated) | inactive
49 | COc1ccc(C(=O)N2CCc3cc(OC)c(OC)cc3C2c2ccc(OC)c(OC)c2)cc1 (configuration not stated) | inactive
50 | COc1cc2sc(-c3ccc(S(C)(=O)=O)cc3)c(C#CCO)c2cc1OC | inactive
51 | O=C(NN=C(c1ccccc1)c1ccccn1)c1ccccc1 | 26.9 µM (active)
52 | Cc1cccc(-n2c3nc(=O)[nH]c(=O)c-3cc3cc([N+](=O)[O-])ccc32)c1 | 26.9 µM (active)
